Experimental data: PubChem BioAssay (Tox21)
Several values for one entry are separate records, joined by “and”; a condition that tells them apart may be missing. Identical values can stand only once. Inconclusive results are not listed. A call without a number means that no potency is given here. A structure can be active in one record and inactive in another. Activity calls are given as the source filed them. Calls follow the shape of the dose curve; as a rule, active = well fitted curve in the direction sought with a large enough effect in the repeat runs; inconclusive = weak or mixed curves; inactive = no such curve, though single readings can be large; an effect the other way counts as inactive or inconclusive.

Assays:
[1] = Caspase-3/7 induction in HepG2 cells by small molecules, qHTS cell viability counter screen (AID 1346981); also: nearly all actives have a fitted effect of over 30% in size; also: potency is read from the fitted curve at half-maximal effect
Outline: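 Treatment of HepG2 cells with DMSO-delivered compounds ran 16 hr at 37 C following a 5-hr pre-incubation of 2,000 cells/well. CellTiter-Fluor fluorescence, read after 1 hr, served as the viability measure in a qHTS format.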

[2] = target: Nuclear receptor subfamily 1 group I member 2 (Homo sapiens) (UniProt O75469); assay: Human pregnane X receptor (PXR) small molecule agonists, qHTS assay (AID 1346982); also: nearly all actives have a fitted effect of over 35% in size; also: potency is read from the fitted curve at half-maximal effect
Sequence of Nuclear receptor subfamily 1 group I member 2 (Homo sapiens) (O75469 whole entry, looked up): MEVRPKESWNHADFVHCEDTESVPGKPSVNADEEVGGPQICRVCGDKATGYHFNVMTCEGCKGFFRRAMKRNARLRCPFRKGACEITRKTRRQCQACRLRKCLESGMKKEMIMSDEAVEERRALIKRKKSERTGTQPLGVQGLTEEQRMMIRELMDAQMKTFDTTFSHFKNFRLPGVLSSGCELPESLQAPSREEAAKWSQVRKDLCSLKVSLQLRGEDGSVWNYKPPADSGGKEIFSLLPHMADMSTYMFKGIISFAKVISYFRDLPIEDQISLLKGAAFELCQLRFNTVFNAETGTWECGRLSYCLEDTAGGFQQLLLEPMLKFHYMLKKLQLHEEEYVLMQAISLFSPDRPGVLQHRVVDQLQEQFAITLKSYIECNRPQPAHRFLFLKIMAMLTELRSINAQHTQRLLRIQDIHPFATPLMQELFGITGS
Outline: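 Stable HepG2 line reporting PXR-mediated CYP3A4 expression via luciferase. Treatment: 24 hr with compounds in DMSO at 37 C. Detection: ONE-Glo luminescence.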

[3] = target: Cytochrome P450 2D6 (Homo sapiens) (UniProt P10635); assay: Cytochrome P450 Family 2 Subfamily D Member 6 (CYP2D6) small molecule antagonists: luciferase reporter qHTS assay (AID 1671196); also: nearly all actives have a fitted effect of over 50% in size; also: potency is read from the fitted curve at half-maximal effect
Sequence of Cytochrome P450 2D6 (Homo sapiens) (P10635 whole entry, looked up): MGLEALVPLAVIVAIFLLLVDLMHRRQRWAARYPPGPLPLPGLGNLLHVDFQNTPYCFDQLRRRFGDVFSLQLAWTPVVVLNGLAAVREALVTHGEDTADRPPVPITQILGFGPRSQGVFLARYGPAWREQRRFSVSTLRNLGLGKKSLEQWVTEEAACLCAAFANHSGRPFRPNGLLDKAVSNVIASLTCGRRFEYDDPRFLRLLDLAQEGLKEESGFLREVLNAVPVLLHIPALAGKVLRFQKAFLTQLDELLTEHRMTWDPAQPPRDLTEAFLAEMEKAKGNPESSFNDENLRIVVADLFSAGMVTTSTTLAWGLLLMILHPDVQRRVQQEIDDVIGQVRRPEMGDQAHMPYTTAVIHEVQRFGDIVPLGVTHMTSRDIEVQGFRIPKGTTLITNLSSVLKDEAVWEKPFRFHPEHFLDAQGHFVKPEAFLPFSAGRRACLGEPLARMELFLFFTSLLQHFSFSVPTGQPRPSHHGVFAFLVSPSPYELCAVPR
Outline: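 Chemicals tested for interference with CYP2D6 activity; proluciferin substrate, NADPH regeneration, 1 h at room temperature, luminescent detection.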

[4] = target: Cytochrome P450 2C19 (Homo sapiens) (UniProt P33261); assay: Cytochrome P450 Family 2 Subfamily C Member 19 (CYP2C19) small molecule antagonists: luciferase reporter qHTS assay (AID 1671197); also: nearly all actives have a fitted effect of over 65% in size; also: potency is read from the fitted curve at half-maximal effect
Sequence of Cytochrome P450 2C19 (Homo sapiens) (P33261 whole entry, looked up): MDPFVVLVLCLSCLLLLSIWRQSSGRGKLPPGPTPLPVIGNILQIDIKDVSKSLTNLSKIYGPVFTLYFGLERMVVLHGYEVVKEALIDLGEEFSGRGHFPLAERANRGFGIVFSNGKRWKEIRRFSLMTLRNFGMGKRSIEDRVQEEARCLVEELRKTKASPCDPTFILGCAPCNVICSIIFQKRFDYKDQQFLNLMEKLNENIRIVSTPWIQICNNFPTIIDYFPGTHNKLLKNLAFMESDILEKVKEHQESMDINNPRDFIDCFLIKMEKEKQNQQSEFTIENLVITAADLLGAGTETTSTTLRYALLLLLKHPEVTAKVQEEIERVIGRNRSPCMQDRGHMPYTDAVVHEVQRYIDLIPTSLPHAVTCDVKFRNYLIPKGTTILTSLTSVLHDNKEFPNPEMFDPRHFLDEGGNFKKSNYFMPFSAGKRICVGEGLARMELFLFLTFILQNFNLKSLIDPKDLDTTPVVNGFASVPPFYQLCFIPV
Outline: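 P450-Glo CYP2C19 system: enzyme-substrate mix with compound 10 min at room temperature, then NADPH regeneration solution, 1 h at 37C. Proluciferin-to-luciferin conversion detected by luminescence after 20 min with detection reagent; ketoconazole as positive control.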

[5] = target: Cytochrome P450 2C9 (Homo sapiens) (UniProt P11712); assay: Cytochrome P450 Family 2 Subfamily C Member 9 (CYP2C9) small molecule antagonists: luciferase reporter qHTS assay (AID 1671198); also: nearly all actives have a fitted effect of over 50% in size; also: potency is read from the fitted curve at half-maximal effect
Sequence of Cytochrome P450 2C9 (Homo sapiens) (P11712 whole entry, looked up): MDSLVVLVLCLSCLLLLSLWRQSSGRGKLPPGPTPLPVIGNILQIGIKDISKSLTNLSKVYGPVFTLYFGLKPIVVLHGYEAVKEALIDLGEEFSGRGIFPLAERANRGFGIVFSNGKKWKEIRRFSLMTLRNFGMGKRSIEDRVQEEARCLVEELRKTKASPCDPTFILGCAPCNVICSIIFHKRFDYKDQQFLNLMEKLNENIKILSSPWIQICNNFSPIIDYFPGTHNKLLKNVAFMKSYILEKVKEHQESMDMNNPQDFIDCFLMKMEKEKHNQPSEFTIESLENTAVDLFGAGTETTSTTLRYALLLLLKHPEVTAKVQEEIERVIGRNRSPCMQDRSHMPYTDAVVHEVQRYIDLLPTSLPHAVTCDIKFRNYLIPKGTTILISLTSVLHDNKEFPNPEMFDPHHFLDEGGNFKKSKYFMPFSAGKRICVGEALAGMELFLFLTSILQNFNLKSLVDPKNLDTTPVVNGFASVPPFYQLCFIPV
Outline: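 CYP2C9 activity was measured with a P450-Glo proluciferin substrate. Enzyme–substrate mix was held with compound for 10 min at room temperature, then NADPH regeneration solution was added for 1 h at 37C. Luciferin product was read as luminescence.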

[6] = target: Voltage-gated inwardly rectifying potassium channel KCNH2 (Homo sapiens) (UniProt Q12809); assay: Human Ether-a-go-go-Related Gene (hERG) channel small molecule antagonists: fluorescence cell-based qHTS assay (AID 1671200);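 also: hERG-expressing U2OS cells given a thallium stimulus after FluxOR II dye loading; series mostly up to about 77 µM; nearly all actives have a fitted effect of over 50% in size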
Sequence of Voltage-gated inwardly rectifying potassium channel KCNH2 (Homo sapiens) (Q12809 whole entry, looked up): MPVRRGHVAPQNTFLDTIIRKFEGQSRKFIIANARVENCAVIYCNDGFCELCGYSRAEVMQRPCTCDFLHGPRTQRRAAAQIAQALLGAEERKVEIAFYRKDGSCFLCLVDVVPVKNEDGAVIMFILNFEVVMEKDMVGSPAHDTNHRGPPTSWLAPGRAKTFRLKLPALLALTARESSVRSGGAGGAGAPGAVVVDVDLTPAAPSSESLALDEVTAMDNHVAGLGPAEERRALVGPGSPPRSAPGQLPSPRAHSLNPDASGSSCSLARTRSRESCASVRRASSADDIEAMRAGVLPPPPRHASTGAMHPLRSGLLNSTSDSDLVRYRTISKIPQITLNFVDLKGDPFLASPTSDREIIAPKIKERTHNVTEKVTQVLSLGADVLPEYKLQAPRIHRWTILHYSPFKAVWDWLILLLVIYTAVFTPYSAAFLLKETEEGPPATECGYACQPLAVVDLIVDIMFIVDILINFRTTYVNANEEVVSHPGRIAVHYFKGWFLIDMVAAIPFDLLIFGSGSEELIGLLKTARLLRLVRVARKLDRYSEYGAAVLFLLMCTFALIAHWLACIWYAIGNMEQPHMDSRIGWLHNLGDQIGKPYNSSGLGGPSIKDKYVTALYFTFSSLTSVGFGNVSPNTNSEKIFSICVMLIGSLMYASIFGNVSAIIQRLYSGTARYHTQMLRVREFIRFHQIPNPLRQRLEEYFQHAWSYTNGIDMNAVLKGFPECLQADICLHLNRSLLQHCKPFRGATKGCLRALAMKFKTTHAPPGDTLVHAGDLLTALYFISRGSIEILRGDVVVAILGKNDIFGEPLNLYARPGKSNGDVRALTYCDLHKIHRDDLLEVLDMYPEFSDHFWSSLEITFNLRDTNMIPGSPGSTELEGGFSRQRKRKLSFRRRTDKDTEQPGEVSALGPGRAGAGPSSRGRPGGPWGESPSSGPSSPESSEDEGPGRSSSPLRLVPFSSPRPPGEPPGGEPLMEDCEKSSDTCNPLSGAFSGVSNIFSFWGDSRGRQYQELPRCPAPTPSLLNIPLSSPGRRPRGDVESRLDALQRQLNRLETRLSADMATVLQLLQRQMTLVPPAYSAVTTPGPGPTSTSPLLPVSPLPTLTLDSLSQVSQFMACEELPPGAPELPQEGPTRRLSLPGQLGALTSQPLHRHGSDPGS
Outline: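 Cell line hERG-U2OS; dye FluxOR II, 1 h RT dark; Tl+ stimulus; ex 480/em 540 nm, read each second for 2 min.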

[7] = target: Cytochrome P450 3A4 (Homo sapiens) (UniProt P08684); assay: Cytochrome P450 Family 3 Subfamily A Member 4 (CYP3A4) small molecule antagonists: luciferase reporter qHTS assay (AID 1671201); also: nearly all actives have a fitted effect of over 50% in size; also: potency is read from the fitted curve at half-maximal effect
Sequence of Cytochrome P450 3A4 (Homo sapiens) (P08684 whole entry, looked up): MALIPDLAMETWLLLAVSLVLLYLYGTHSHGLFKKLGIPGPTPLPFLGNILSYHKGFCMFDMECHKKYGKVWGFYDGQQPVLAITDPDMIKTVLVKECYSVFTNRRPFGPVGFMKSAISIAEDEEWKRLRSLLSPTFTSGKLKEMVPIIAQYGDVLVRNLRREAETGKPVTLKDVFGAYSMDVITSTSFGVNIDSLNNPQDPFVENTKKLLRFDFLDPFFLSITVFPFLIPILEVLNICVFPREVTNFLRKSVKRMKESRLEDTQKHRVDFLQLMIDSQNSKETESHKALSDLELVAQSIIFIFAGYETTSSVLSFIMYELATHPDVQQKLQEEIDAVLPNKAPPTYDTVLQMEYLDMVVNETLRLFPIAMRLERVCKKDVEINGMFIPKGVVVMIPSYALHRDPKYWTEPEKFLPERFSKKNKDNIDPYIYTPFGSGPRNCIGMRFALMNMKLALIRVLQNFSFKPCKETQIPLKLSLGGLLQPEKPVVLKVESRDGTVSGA
Outline: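 Room-temperature assay throughout: 10 min compound–enzyme/substrate preincubation, 1 h reaction after NADPH regeneration solution, 20 min detection. Luciferin formed from proluciferin substrate is quantified by luminescence.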

[8] = target: Cytochrome P450 1A2 (Homo sapiens) (UniProt P05177); assay: Cytochrome P450 Family 1 Subfamily A Member 2 (CYP1A2) small molecule antagonists: luciferase reporter qHTS assay (AID 1671199); also: nearly all actives have a fitted effect of over 50% in size; also: potency is read from the fitted curve at half-maximal effect
Sequence of Cytochrome P450 1A2 (Homo sapiens) (P05177 whole entry, looked up): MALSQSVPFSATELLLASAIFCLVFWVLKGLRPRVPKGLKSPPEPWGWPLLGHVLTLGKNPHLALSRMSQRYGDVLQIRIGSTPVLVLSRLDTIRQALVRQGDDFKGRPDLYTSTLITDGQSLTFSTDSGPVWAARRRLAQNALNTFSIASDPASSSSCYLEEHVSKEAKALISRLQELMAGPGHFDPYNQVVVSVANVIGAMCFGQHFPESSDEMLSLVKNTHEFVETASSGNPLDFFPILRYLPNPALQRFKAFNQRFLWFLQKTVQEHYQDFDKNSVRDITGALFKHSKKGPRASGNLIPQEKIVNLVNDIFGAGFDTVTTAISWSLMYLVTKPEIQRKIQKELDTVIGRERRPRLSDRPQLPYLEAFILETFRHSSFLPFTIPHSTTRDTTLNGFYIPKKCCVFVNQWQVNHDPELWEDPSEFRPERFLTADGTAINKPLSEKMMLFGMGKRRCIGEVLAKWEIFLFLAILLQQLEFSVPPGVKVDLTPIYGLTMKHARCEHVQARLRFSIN
Outline: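 Read-out is luminescence from luciferin detection reagent (20 min) proportional to CYP1A2 activity; compounds in DMSO preincubated 10 min with enzyme and proluciferin substrate, then NADPH regeneration solution, 1 h, room temperature.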

SMILES | Potency [1] | Potency [2] | Potency [3] | Potency [4] | Potency [5] | outcome [6] | Potency [7] | Potency [8]
CCC(O)OCCCOC (configuration not stated) | inactive | 11.1 µM (active) and inactive | inactive | 41 µM (active) and inactive | inactive | inactive | inactive | 
Cc1ccc2oc(=O)ccc2c1 | inactive | 31.5 µM (active) and inactive | inactive | inactive and 35.6 µM (active) | inactive | inactive | inactive | 
FC(F)(F)c1ccc(Cl)c(Cl)c1 | inactive | inactive | inactive | inactive | inactive | inactive | inactive | 
Cc1ccc(N(C)C)cc1 | inactive | inactive | inactive and 35.6 µM (active) | inactive and 50.2 µM (active) | inactive | inactive | inactive | 
C[Si](O[Si](C)(C)C)O[Si](C)(C)C | inactive | inactive | inactive | inactive | inactive | inactive | inactive | 
O=C(Oc1ccccc1)c1ccccc1 | inactive | inactive | inactive | inactive | inactive | inactive | inactive | 
O=C(O)c1ccc(C(=O)O)cc1 | inactive | inactive | inactive | inactive | inactive | inactive | inactive | 
CCCCCCCCCCCCc1ccccc1 | inactive | inactive | inactive | inactive | inactive |  | inactive | 
CC(C)CC(=O)CC(C)C | inactive | inactive | inactive | inactive | inactive | inactive | 22.7 µM (active) and inactive | 
CC(C)(N)CO | inactive | 60.9 µM (active) and inactive | inactive |  | inactive | inactive | inactive | inactive
O=c1[nH]nnc2ccccc12 | inactive | inactive | inactive | inactive | inactive | inactive | inactive | inactive
c1ccc2scnc2c1 | inactive | inactive | inactive | inactive | inactive | inactive | inactive | 
O=C=NCCCCCCN=C=O | inactive | 47.5 µM (active) and inactive | inactive | 69.4 µM (active) and inactive |  | inactive | inactive | inactive
CCOC(=O)NNc1nncc2ccccc12 | inactive | inactive | 35.6 µM (active) | inactive | inactive | inactive | inactive | 
CCCCC(CC)COC(=O)CCCCC(=O)OCC(CC)CCCC (configuration not stated) | inactive | inactive | inactive | 70.6 µM (active) | 28.3 µM (active) | inactive | inactive | inactive and 35.6 µM (active)
CCCCCCOCCO | inactive | inactive | inactive |  | inactive | inactive | inactive | inactive
CC(=O)CC(=O)Nc1ccccc1C | inactive | inactive | inactive | inactive |  | inactive | inactive | 
CCCCCOC(C)=O | inactive | inactive | inactive | 32.1 µM (active) and inactive | 10 µM (active) | inactive | inactive | 
Cc1cccnc1 | inactive | inactive | inactive | inactive | inactive | inactive | inactive | 
CC1CCC(C(C)C)C(O)C1 (configuration not stated) | inactive | inactive | inactive | 70.3 µM (active) and inactive | inactive | inactive | inactive | 
O=P(OC(CCl)CCl)(OC(CCl)CCl)OC(CCl)CCl | 30.5 µM (active) | 34.2 µM (active) and 6.11 µM (active) | 39.7 µM (active) and 35.6 µM (active) |  | 35.4 µM (active) and 35.6 µM (active) | inactive | 706 nM (active) and 2.83 µM (active) | 35.4 µM (active) and 31.7 µM (active)
